# Reference: ChEMBL document CHEMBL4513216, “Probing the Open Global Health Chemical Diversity Library for Multistage-Active Starting Points for Next-Generation Antimalarials” (ACS Infect Dis, 2020)
# About 8,600 (12%) of roughly 69,000 compounds showed an effect of 50% or more. The list comes from a sample in which strong results are over-represented; it also holds similar structures and randomly drawn compounds.
# System: Plasmodium berghei
# Assay: Screen against P. berghei liver stage (PbLuc), transformed with Luciferase, at 10uM
# Format: functional, HepG2
# Details: tested at 10 uM
row,Structure (SMILES),INHIBITION [%]
1,Cc1nc(CN2CCCN(CCOc3cccc(C#N)c3)CC2)no1,20.1
2,Cn1cc(CN2C[C@@H]3OCCN(c4ncccn4)[C@@H]3C2)cn1,83.5
3,CC(Cc1cncs1)Nc1ncnc2cccc(F)c12 (stereo unspecified),66.9
4,CC(=O)NCc1cc2n(n1)CCN(Cc1ccccc1OC(F)(F)F)C2,53.8
5,Cn1cc(CN2CCC(F)(F)C3(CCN(c4cccc(F)c4)C3)C2)cn1 (stereo unspecified),-0.371
6,Cc1nc(-c2cc(C(=O)NCCN3CCOCC3)c3ccccn23)cs1,-11.6
7,Cc1nc2c(c(NC(C)C)n1)CCN(C(=O)CCO)CC2,46.6
8,COc1cccc(S(=O)(=O)CCNC2CCc3ncnn3C2)c1 (stereo unspecified),41.2
9,CNc1cc(C2CN(C(=O)c3cscn3)CCO2)nc(C)n1 (stereo unspecified),26.7
10,CC(=O)c1cnc(N(C)Cc2cc(C)cc(C)n2)nc1C,28.5
11,Cn1nc(CNC(=O)CC#N)c2c1CN(CC1CC1)CC2,16.9
12,Cc1cc(C2CCCN(S(=O)(=O)N(C)C)C2)ccn1 (stereo unspecified),-20.6
13,CO[C@@H]1CC[C@H]2[C@H]1OCCN2C(=O)COc1ccc(C)cc1,47.5
14,O=C(Nc1ccc(CCN2CCOCC2)cc1)C1CCC1,26.25
15,Cn1c(C2CC2)nc2c1CCN(CC(=O)Nc1nncs1)C2,17
16,COCc1ncc(CN2CCC(Oc3ccccc3OC)CC2)cn1,-20.6
17,O=C(Nc1ccc2c(c1)OCCO2)N1CCCN(Cc2cccs2)CC1,-14.1
18,c1ccc(OCc2noc3c2CN(c2ncccn2)CC3)nc1,24.6
19,CN1CC(C(=O)NC2(c3ccc(Cl)cc3)CCOCC2)CC1=O (stereo unspecified),8.31
20,CCc1nc(C)sc1CN1C[C@@H](C)[C@@](C)(O)C1,14.9
21,O=c1c(-c2ccnc(N3CCC[C@H]3CO)n2)cnc2sccn12,-4.82
22,OC1CCN([C@@H]2CCN(c3nc(-c4ccccc4)no3)C[C@H]2O)CC1,69.8

row,Structure (SMILES),INHIBITION [%]
1,CN1CCN(c2ccc(NCc3ccc([S+](C)[O-])cc3)cn2)CC1 (stereo unspecified),47.4
2,CNc1nc(CNC(=O)Nc2ccc([S+](C)[O-])c(F)c2)cs1 (stereo unspecified),22.955
3,CC(NC(=O)N1CCCN(Cc2cccs2)CC1)c1cccnc1 (stereo unspecified),6.92
4,CSCC(=O)Nc1nccn1Cc1ccc(Br)cc1,50.8
5,Cc1noc(C)c1CN(C)C(=O)C1CCCc2ccccc21 (stereo unspecified),26.6
6,Cc1cnc(N2CCc3c(c(COc4cncnc4)nn3C)C2)nc1,53.9
7,COCC(=O)N1CCCC(c2noc3nc(C)cc(C(F)(F)F)c23)C1 (stereo unspecified),24.4
8,CCOC(=O)[C@@H]1[C@@H](c2ccccc2)CN2CCN(C(C)=O)C[C@H]12,51
9,CCc1cc(-c2nccn2-c2ccccc2CN2CCOCC2)on1,-4.51
10,CC(C)c1noc(CN(Cc2ccccc2F)C2CC2)n1,16.8
11,CC(NC(=O)c1cccs1)C(=O)NCc1cccnc1N1CCCCC1 (stereo unspecified),2.26
12,CNc1nc2cn(C3CC(C)(C)NC(C)(C)C3)c(=O)c-2c[nH]1,25.1
13,CCS(=O)(=O)c1ccc2c(c1)OCCCO2,55.9
14,Cn1c(=O)[nH]c(=O)c2c1nc1n2CC(c2ccc(Br)cc2)O1 (stereo unspecified),1.985
15,CC(c1cccc(S(N)(=O)=O)c1)N(C)CCOC(C)(C)C (stereo unspecified),-27.8
16,CC(C)c1ccc(NC(=O)Cn2cc(I)cn2)cc1,82.2
17,Cc1cc(CC(C)Nc2nc(C3CCCC3)nc3c2cnn3C)[nH]n1 (stereo unspecified),45.1
18,O=C(CCn1nc(C(=O)Nc2ccccc2)ccc1=O)Nc1nccs1,13.1
19,CCOCC1CN(C(=O)COc2ccccc2)Cc2cn(C)nc21 (stereo unspecified),5.96
20,Cc1cc(-c2ccc(=O)n(C3CCN(S(C)(=O)=O)CC3)n2)c(C)o1,-8.58
21,O=C(NCc1cccnc1)N1CCc2ncnc(NC3CC3)c2CC1,4.98
22,COCc1nc2ncc3c(=O)n(-c4cccc(OC)c4)ccc3n2n1,16.1

row,Structure (SMILES),INHIBITION [%]
1,Cc1cc2nc(SCC(=O)NC(C)C)n(Cc3ccco3)c(O)c-2n1,12.6
2,CCOC(=O)N1CCC(OC)c2ccccc2N(C)C(=O)C1 (stereo unspecified),46.4
3,Cc1cnc(C(=O)NCc2cccnc2OC(C)C)cn1,33.7
4,c1cncc(OCc2noc3c2CN(Cc2cccs2)CC3)c1,-26.5
5,Cc1nc(-c2ccc(S(=O)(=O)N3CCSCC3)cc2)co1,49.4
6,Cc1nc(N2CCN(C)CC2)ncc1C(=O)N1C[C@@H](C)[C@@](C)(O)C1,34.9
7,Cc1n[nH]c(C)c1C1COCCN1c1ncnc2sccc12 (stereo unspecified),71.4
8,O=C(c1ccncc1)N1CCC2(CC1)C(=O)Nc1ccccc12,-16.9
9,O=C(c1ccc(S(=O)(=O)NCC(F)F)cc1)N1CC[C@H]2CNC[C@H]21,43.7
10,CC(C)Cc1noc(CN2CCN(C(=O)c3cccc(F)c3)CC2)n1,-29.9
11,Cc1nc(-n2cnnc2)ccc1-c1cccc2c1CCNC2,61.1
12,COc1ccc2[nH]cc(C(=O)CNc3nc(C)cs3)c2c1,-29.5
13,Cc1csc(C(C#N)C(=O)Nc2ccccc2)n1 (stereo unspecified),8.08
14,CN1CCNC(Cc2ccc(-c3ccccc3)cc2)C1=O (stereo unspecified),23.2
15,OCCC1(NCc2ccc(-n3cccn3)cc2)CCOCC1,12
16,Cc1cc(C)n(C2CCN(S(C)(=O)=O)CC2)n1,-0.232
17,Cc1ccc(CN2C[C@@H]3C[C@H](C(=O)NCC4CC4)N(C)[C@@H]3C2)o1,16.1
18,CC1=C(c2ccc(C(C)C)cc2)S(=O)(=O)N=C1N1CCc2ccccc21,49
19,Cc1nc(CC(=O)NCCN2CCC(c3ccccc3C)C2)cs1 (stereo unspecified),42.4
20,Cc1nn(C)c2nc(N(Cc3nccs3)C3CC3)sc12,33.2
21,O=c1[nH]nc2c(N3CCOCC3)nccn12,56.5
22,COCC1CN(Cc2ccoc2)Cc2cn(CC3CCCC3)nc21 (stereo unspecified),34.6

row,Structure (SMILES),INHIBITION [%]
1,O=C1CCCN1CCCN1CCCC1Cn1cccn1 (stereo unspecified),24.6
2,Cc1cc(CN(CC(N)=O)CC(C)C)no1,7.39
3,N#Cc1cccc(CN2CCCC2Cn2cccn2)c1 (stereo unspecified),-11.4
4,CC(C)NC(=O)c1ccc2nnc(C3CCN(S(C)(=O)=O)C3)n2c1 (stereo unspecified),10.6
5,CN(C)C(=O)CN1CCC2(CCCN(Cc3cccnc3)C2)C1=O (stereo unspecified),72.9
6,O=C(Cn1ccnc1)N1C[C@@H]2CC[C@H](Oc3cccc(F)c3)[C@@H]2C1,1.5
7,CC(C)c1nnc2n1CCN(Cc1csc(CC(=O)N(C)C)n1)C2,52
8,CSc1ncccc1C(=O)N1C[C@@H]2CC[C@H]1CN(c1ncccn1)C2,15.1
9,Cc1nc(CN2CCO[C@@H]3CN(C(=O)NC(C)C)CC[C@@H]3C2)cs1,36.4
10,COc1cccc2cc(CNC(=O)N3CCS(=O)(=O)CC3)oc12,23.5
11,CN(CC1(O)CCCN(c2ccccn2)C1)C(=O)CC1CCOCC1 (stereo unspecified),-51.4
12,CCOCC1CCN(C(=O)C(c2cccc(F)c2)N(C)C)CC1 (stereo unspecified),17.5
13,Cc1ccc(CC(=O)NC(C)C(=O)N2CCS(=O)(=O)CC2)cc1 (stereo unspecified),-11.1
14,Cc1occc1C(=O)Nc1cnn(CCN2CCOCC2)c1,-16.565
15,NCc1ccc(Oc2cccc(Cl)c2Cl)nc1,28.7
16,COCC(O)CN1CC(C)(C)CN(C(=O)CCc2ccccc2)CC1=O (stereo unspecified),-39.8
17,Cc1ccccc1C(CNc1ncnc2c1CCNCC2)N(C)C (stereo unspecified),-59.8
18,O=c1[nH]c2ncccc2n1C1CCCCC1,1.41
19,CN(Cc1noc(C(C)(C)C)n1)C1CCCN(c2cccnn2)C1 (stereo unspecified),66.2
20,CCC1=N[C@@]2(CC[C@@H]3CN(C(=O)NCc4ccccc4)C[C@@H]32)C(=O)N1,50
21,CCC1c2ccsc2CCN1Cc1cc2c(cc1OC)OCCO2 (stereo unspecified),69.4
22,CCN1CCc2c(cccc2NC(=O)CN(C)C2CCSC2)C1 (stereo unspecified),34.1

row,Structure (SMILES),INHIBITION [%]
1,CCN1CCc2cc(-c3cncn3CC(=O)NC(C)(C)C)ccc21,6.32
2,COc1ccc(OC)c(-c2nc(CN(C)Cc3nncn3C)c(C)o2)c1,57.8
3,O=C1CCCN1Cc1ccc(C(=O)N2CCCC2c2cccs2)cc1 (stereo unspecified),4.52
4,CCC(=O)c1ccc(Br)cc1NN1c2cc(Br)ccc2C(=O)C1(C)OC (stereo unspecified),70.6
5,Cc1cnn(CC(C)NCc2nc(-c3ccccn3)no2)c1 (stereo unspecified),56.1
6,Cc1ccc(CN(CCN(C)C)Cc2ncc[nH]2)s1,17.6
7,Cn1cc(C(=O)N2CCN(Cc3ccsc3)CC2)cn1,-2.825
8,CC(C)SCc1cccc(NC2CCN(C)C2=O)c1 (stereo unspecified),-13.9
9,O=C(c1ccc(Cl)cc1)N1CCc2nc(C(=O)N3CCCC3)sc2CC1,-29.3
10,Cn1c(=O)c2cc(C(=O)NCCOc3ccccc3)ccc2n(C)c1=O,33.7
11,COc1ccc(CN2CCC(C(N)=O)C2)c(Br)c1OC (stereo unspecified),-0.87
12,CCOC[C@@H]1CC[C@H]2[C@H](CCN2S(=O)(=O)c2ccc(F)cc2)O1,-17.1
13,CNc1cc(N2CCCC2CNCc2cccs2)ncn1 (stereo unspecified),36.8
14,Cc1nc(C(Cc2ccsc2)NC(=O)CN2CCOCC2)sc1C (stereo unspecified),30.45
15,CNC(=O)C(C)CN(C)C(=O)Nc1cc(F)cc(Br)c1 (stereo unspecified),83.3
16,COCC(=O)N1CCC2(CCC2NC(=O)c2ccn(C)c2)CC1 (stereo unspecified),41.6
17,Cc1cnc(C)c(N2CC[C@H](N3CCOCC3)[C@H](CCCO)C2)n1,-12.4
18,COc1ccc(OC)c(NC(=O)c2c(C)cn(C)c2CC(=O)O)c1,29
